Experimental data reported in PubChem BioAssay AID504834 (National Center for Advancing Translational Sciences (NCATS), 2011).
The whole screen tested about 320,000 compounds, of which about 22,000 (6.9%) were called active. Inconclusive results (about 27%) are left out. Calls come from the whole dose curve; as a rule, active = well fitted inhibition curve with a large enough effect; inconclusive = small, poorly fitted or top-dose-only effect, or another doubt; inactive = no such curve, though single readings can be large or run the other way. This excerpt belongs to a sample that is enriched for actives.

assay: Primary qHTS for delayed death inhibitors of the malarial parasite plastid, 96 hour incubation; settings: P. falciparum luciferase reporter growth; series mostly up to 28.7 µM; activity change, negative = inhibition: at the top concentration
Outline: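 Compounds incubated with erythrocytes infected by luciferase-expressing P. falciparum (2% hematocrit, 0.05% parasitemia final) for 96 hours, 37 C in 5% CO2. Growth inhibition scored as decreased luciferase luminescence.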
% is set by controls: 0 for no effect and ±100 for the full control effect; potency is the fitted concentration of half-maximal effect.

SMILES	activity change, negative = inhibition	Potency
CCOC(=O)CSc1nc2ccc(C)cc2n2cnnc12	-4.99% (inactive)	
Cc1ccnc(NC(=O)CCNS(=O)(=O)c2ccc(C)c(C)c2)c1	253% (inactive)	
Cc1ccc(NS(=O)(=O)c2cn(C)c(=O)n(C)c2=O)c(C)c1	-6.8% (inactive)	
O=C(NCCCN1CCOCC1)c1cnn2c(-c3ccccc3)cc(-c3ccccc3)nc12		9.28 µM (active)
O=C(Cc1ccccc1Cl)N1CCN(c2ccccn2)CC1	1.61% (inactive)	
CCN(CC)C(=O)CC1(c2ccccc2OC)CCOC(C(C)C)C1 (stereo not given)		11.7 µM (active)
Cn1sc(NC(=O)c2ccccc2)nc1=O	20% (inactive)	
COc1ccccc1C(=O)NC(=S)Nc1ccccc1N1CCCCC1	25.3% (inactive)	
CCCCCN(C(=O)CCC(=O)OCCOc1ccc(OC)cc1)c1c(N)n(CCCC)c(=O)[nH]c1=O	-19.4% (inactive)	
COc1ccccc1Cn1c(=S)[nH]c2cc(C(=O)N3CCN(C)CC3)ccc2c1=O	0% (inactive)	
CC(C)CCNC(=O)c1cccnc1Sc1ccccc1	55.7% (inactive)	
Cn1c(N2CCOCC2)c(C=O)c2ccccc21	4.33% (inactive)	
O=C(Nc1ccccc1C(=O)Nc1ccncc1)c1ccc([N+](=O)[O-])cc1	32.1% (inactive)	
CCn1cnc2scc(-c3ccc(C)c(C)c3)c2c1=O	42% (inactive)	
COc1ccc(CC(=O)Nc2ccc3c(c2)CCC3)cc1S(=O)(=O)N1CCOCC1	0% (inactive)	
CCc1nnc(NC(=O)c2c(O)c3c([nH]c2=O)CCCC3)s1	60.9% (inactive)	
O=C(Nc1cccc(Cl)c1Cl)c1ccccc1NC(=O)C1CC=CCC1C(=O)O (stereo not given)		14.7 µM (active)
CNS(=O)(=O)c1ccc(NC(=O)Nc2ccc3c(c2)OCO3)cc1	-11.3% (inactive)	
C=CCNC(=S)N/N=C/c1ccc(C)s1		4.65 µM (active)
CCOC(=O)c1c(N=CN(C)C)c(C#N)c2n1CCCC2	40.2% (inactive)	
CCOC(=O)CNC(=O)N1c2ccccc2Sc2ccccc21	17.9% (inactive)	
CC1(OC(=O)CCc2ccccc2)C(=O)C=C2C=C(c3ccc(C#N)cc3)N(CCc3ccccn3)C=C2C1=O (stereo not given)		13.1 µM (active)
CN(CC(=O)NCc1ccncc1)S(=O)(=O)c1ccc(Br)cc1	-17.6% (inactive)	
O=C(NCc1cccnc1)c1cn(-c2ccccc2)nc1-c1cccs1	11.5% (inactive)	

SMILES	activity change, negative = inhibition	Potency
CCCc1cc(=O)oc2c(C)c(OCC(=O)NCc3ccccn3)ccc12	14% (inactive)	
CCN(C(=O)c1cc([N+](=O)[O-])ccc1NCc1cccnc1)c1ccccc1	0.165% (inactive)	
Cc1noc(C)c1S(=O)(=O)N(CC(=O)NCc1ccc(Cl)cc1)c1ccc2c(c1)OCO2	-22.2% (inactive)	
Cc1ccc(S(=O)(=O)NCC2CCC(C(=O)N3CCOCC3)CC2)cc1 (stereo not given)	5.81% (inactive)	
CCS(=O)(=O)N1Cc2ccccc2CC1C(=O)Nc1ccc(OC)cc1OC (stereo not given)	-16.9% (inactive)	
CN1CCN(c2ccc(NC(=O)c3ccccc3)cc2)CC1	29.1% (inactive)	
COC(=O)c1ccc(S(=O)(=O)NCc2ccccc2)n1C	70.9% (inactive)	
CNC(=O)C1CCN(S(=O)(=O)c2c(C)noc2/C=C/c2cccc(C)c2)CC1		10.4 µM (active)
COc1ccc(S(=O)(=O)NCC(c2ccc(C)cc2)N2CCN(C)CC2)cc1OC (stereo not given)	-10.3% (inactive)	
CCCCN(C(=O)c1nn(C)c(=O)c2ccccc12)c1c(N)n(CCC)c(=O)[nH]c1=O	14.7% (inactive)	
Cc1cc(C)c2nc(N(CCN(C)C)C(=O)/C=C/c3cccs3)sc2c1		6.57 µM (active)
COCCCNC(=O)Cn1c(=O)n(Cc2ccccc2Cl)c(=O)c2cc(OC)c(OC)cc21	33.6% (inactive)	
Cc1ccc(Nc2nnc(SC(C)C(=O)NC3CC3)s2)cc1 (stereo not given)		14.7 µM (active)
COc1ccccc1NC(=O)C1CCN(C(=O)c2ccc(C(C)(C)C)cc2)CC1	25.4% (inactive)	
O=C(Cc1ccc(F)cc1)N/N=C/c1ccc2c(c1)OCO2	94.1% (inactive)	
COc1ccc(C23NCCN2C(=O)c2ccccc23)cc1 (stereo not given)	22.2% (inactive)	
Cc1cc(C)nc(N2CCC(C(=O)Nc3ccc4c(c3)OCCO4)CC2)n1		9.28 µM (active)
Cn1cnnc1SCc1nnc(-c2ccccc2Br)o1	22.1% (inactive)	
CCOC(=O)C1=C(CN2CCc3ccccc32)NC(=O)NC1c1cccc([N+](=O)[O-])c1 (stereo not given)		8.28 µM (active)
CCC(C)[C@H]1COCCS(=O)(=O)N1Cc1ccc(C)cc1 (stereo not given in full)	84.1% (inactive)	
Cc1ccccc1NC(=O)Cc1nc(COC(=O)c2ccc(C(F)(F)F)cc2)cs1	19.2% (inactive)	
C=CCSc1nc2c(c(=O)[nH]c(=O)n2C)n1Cc1ccccc1	22.8% (inactive)	
CC(=O)c1c(C)oc2ccc(NS(=O)(=O)c3ccccc3)cc12	27% (inactive)	
O=C(Cc1ccc(S(=O)(=O)N2CCOCC2)s1)N1CCN(c2ccc(C(F)(F)F)cc2[N+](=O)[O-])CC1		11.7 µM (active)

SMILES	activity change, negative = inhibition	Potency
COc1ccc(-c2csc(NC(=O)COC(=O)Cc3ccc(Cl)cc3Cl)n2)cc1	277% (inactive)	
COc1cccc(NC(=O)CSc2nccn(-c3ccc4c(c3)OCCO4)c2=O)c1	23% (inactive)	
O=C(NCCC1=CCCCC1)c1ccc(-n2cncn2)cc1	191% (inactive)	
Cc1cccc(C(=O)Nc2ccc(C(=O)N/N=C/c3cccc(C)n3)cc2)c1	41.4% (inactive)	
COc1ccc(S(=O)(=O)Nc2ccccc2C(=O)N2CCCC2)cc1C	2.67% (inactive)	
CCOc1ccc(N(CC)S(=O)(=O)c2cccc3nsnc23)cc1		6.57 µM (active)
CCc1c(C)nc2cc(-c3cccs3)[nH]n2c1=O		2.08 µM (active)
O=C(OCC(=O)c1cccs1)c1ccc([N+](=O)[O-])o1	17.2% (inactive)	
COc1ccc(NC(=O)C2CCCN(S(=O)(=O)c3cccc4cccnc34)C2)cc1 (stereo not given)	63.6% (inactive)	
CN(C)c1nccc(NCc2ccccc2)c1C#N	-1% (inactive)	
O=C(N/N=C/c1coc2ccccc2c1=O)c1cc2ccccc2o1	1.51% (inactive)	
Nc1ccn(C2CC(O)C(CO)O2)c(=O)n1 (stereo not given)	60.4% (inactive)	
OC(c1ccc(Cl)cc1)C(CN1CCOCC1)c1ccccc1 (stereo not given)		2.08 µM (active)
CC(C)CCN1CCN=C1N(C)C	0% (inactive)	
CC1(C)C(C=C(Cl)Cl)C1C(=O)NC(O)C(=O)c1ccccc1 (stereo not given)	21.7% (inactive)	
COc1ccc(CC2(CO)CCN(Cc3cnn(C)c3)CC2)cc1	34.1% (inactive)	
CC1(NC(=O)CCS(=O)(=O)c2ccc(Cl)cc2)CCS(=O)(=O)C1 (stereo not given)	-29.7% (inactive)	
O=C(N/N=C/c1cccnc1)c1ccc(NC(=O)c2ccc(F)cc2)cc1	9.05% (inactive)	
COc1ccc(CCNC(=O)COC(=O)C2CC2C)cc1 (stereo not given)	-20.6% (inactive)	
O=C(CSc1nnc(-c2ccccc2)o1)N1CCOCC1	16.5% (inactive)	
CNc1nc(-c2ccccc2)cc(-c2ccccc2)n1	-21.4% (inactive)	
O=c1[nH]c(-c2cccs2)nc2ccccc12	-7.89% (inactive)	
